Data taken from PubChem BioAssay (NCATS).
Inconclusive results are not listed. Active and inactive are the calls of the source. The call rests on the fitted dose curve; in most records, active means well fitted inhibition curve with a large enough effect; inconclusive means small, poorly fitted or top-dose-only effect; inactive means flat fitted curve, though single readings scatter.

Tests used:
Experiment in all cases: Cytotoxic Profiling of Annotated Libraries Using Quantitative High-Throughput Screening (AID 1296008); further: nearly all actives have a fitted effect of over 60% in size
Details in all cases: Five cell lines viability, CellTiter-Glo ATP luminescence, 48-72 h; max response: active compounds read low
CRL-7250 = normal cell line; tested on: CRL-7250
Procedure, shortened: (§1)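 Compounds were pin-transferred onto cells and incubated 48 or 72 hr at 37 degree Celsius, 95% humidity. CellTiter-Glo was added, plates sat 10 min at room temperature, then ATP-coupled luminescence was imaged as the viability read-out.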

HEK293 = tested on: HEK293
Procedure, shortened: as §1

HaCat = tested on: HaCat
Procedure, shortened: as §1

KB-3-1 = tested on: KB-3-1
Procedure, shortened: as §1

NIH3T3 = tested on: NIH3T3
Procedure, shortened: as §1

Measured: max response
On the % scale 0 is the no-effect control and ±100 the full control effect.

CC1CC(=O)[C@]2(O)C(C(=O)OCCc3ccc(O)cc3)=CO[C@@H](O[C@@H]3O[C@H](CO)[C@@H](O)[C@H](O)[C@H]3O)[C@H]12 (stereo not given in full)
inactive: CRL-7250 -11.7% | HEK293 -6.36% | HaCat | KB-3-1 | NIH3T3 -59.3%

CSC(=O)OCC1=C[C@@H]2OC(=O)C3=CO[C@@H](O[C@@H]4O[C@H](CO)[C@@H](O)[C@H](O)[C@H]4O)[C@H]1[C@@H]32
inactive: CRL-7250 -1.2% | HEK293 -0.187% | HaCat | KB-3-1 | NIH3T3 1.53%

CC(=O)OC/C(=C/C(=O)O)CC[C@@H]1C(C)=CC(=O)[C@@H]2C(C)(C)CCC[C@@]12C
inactive: CRL-7250 | HEK293 -0.879% | HaCat | KB-3-1 -6.11% | NIH3T3

CC(C)CC(=O)O[C@@H]1O[C@H](CO)[C@@H](O[C@H]2O[C@H](C)[C@@H](N[C@H]3C=C(CO)[C@@H](O[C@H]4O[C@H](CO)[C@@H](O[C@H]5O[C@H](CO)[C@@H](O[C@H]6O[C@H](CO)[C@@H](O)[C@H](O)[C@H]6O)[C@H](O)[C@H]5O)[C@H](O)[C@H]4O)[C@H](O)[C@H]3O)[C@H](O)[C@H]2O)[C@H](O)[C@H]1O
inactive: CRL-7250 1.09% | HEK293 -7.41% | HaCat | KB-3-1 | NIH3T3 -2.08%

CCc1nn(CCO)c(CC)c1Oc1cc(C#N)cc(C#N)c1
inactive: CRL-7250 | HEK293 2.02% | HaCat | KB-3-1 | NIH3T3 -3.44%

C=C[C@H]1[C@H](O[C@@H]2O[C@H](CO)[C@@H](O)[C@H](O)[C@H]2O)OC=C2C(=O)N3Cc4c([nH]c5ccccc5c4=O)[C@@H]3C[C@H]21
inactive: CRL-7250 | HEK293 | HaCat -8.84% | KB-3-1 | NIH3T3 -10.2%

OC[C@H]1O[C@@H](OC[C@H]2O[C@@H](OCc3ccccc3)[C@H](O)[C@@H](O)[C@@H]2O)[C@H](O)[C@@H](O)[C@@H]1O
inactive: CRL-7250 | HEK293 -4.26% | HaCat | KB-3-1 | NIH3T3 -6.32%

Cc1[nH]c2ccccc2c1CC(=O)N[C@@H](Cc1ccccc1)C(=O)N(C)c1ccccc1
inactive: CRL-7250 -9.69% | HEK293 -12.5% | HaCat | KB-3-1 | NIH3T3 -0.277%

CC1=C[C@@H]2[C@H]3[C@@H]4O[C@@](C)(CC[C@H]4O)[C@H]3CC(=O)[C@]23C(=O)N[C@@H](CC(C)C)[C@@H]3[C@@H]1C
inactive: CRL-7250 | HEK293 4.29% | HaCat | KB-3-1 9.19% | NIH3T3

CCC12CCCN3CCc4c(n(c5ccccc45)C(O)C1)C32 (stereo not given)
inactive: CRL-7250 -2.83% | HEK293 -7.92% | HaCat | KB-3-1 | NIH3T3 -1.2%

C=C(CCO)C(=O)OCC1OCC(OC(=O)C(=C)CCO[C@@H]2O[C@H](COC(=O)C(=C)CCO[C@@H]3O[C@H](CO)[C@@H](O)[C@H](O)[C@H]3O)[C@@H](O)[C@H](O)[C@H]2O)C(O)C1O (stereo not given in full)
inactive: CRL-7250 0.815% | HEK293 | HaCat -17.9% | KB-3-1 0.844% | NIH3T3 3.62%

CC(O)C1NC(=O)C2CCCN2C1=O (stereo not given)
inactive: CRL-7250 3.11% | HEK293 | HaCat -1.16% | KB-3-1 | NIH3T3 -1.84%

CCC(C)/C=C(C)/C=C/C1=CC2=C(Cl)C(=O)C(C)(OC(C)=O)C(=O)C2=CN1CCCCC(N)C(=O)O (stereo not given)
inactive: CRL-7250 -2.74% | HEK293 3.25% | HaCat | KB-3-1 | NIH3T3 3.52%

COc1ccc(-n2c(=O)[nH]c3cc(C(=O)NCc4ccc(Cl)cc4)sc3c2=O)nc1OC
inactive: CRL-7250 1.31% | HEK293 2.86% | HaCat -5.79% | KB-3-1 2.11% | NIH3T3

CC(=O)c1ccc(O[C@@H]2OC[C@@H](O)[C@H](O)[C@H]2O[C@]2(CO)O[C@H](CO)[C@@H](O)[C@@H]2O)c(O)c1
inactive: CRL-7250 | HEK293 2.18% | HaCat | KB-3-1 | NIH3T3

CC(=O)OC/C(=C/C(=O)O)CC[C@@H]1C(CO)=CC[C@@H]2C(C)(C)CCC[C@@]12C
inactive: CRL-7250 1.35% | HEK293 1.68% | HaCat | KB-3-1 | NIH3T3 -1.93%

Cc1ccc(-n2nc(C(C)(C)C)cc2NC(=O)Nc2cc(COc3cccnc3)[nH]n2)cc1
inactive: CRL-7250 -4.33% | HEK293 -3.79% | HaCat | KB-3-1 | NIH3T3

CC(=O)OC1CC2(C)C(CCC(C)C23Cc2c(O)cc4c(c2O3)CNC4=O)C(C)(C)C1O (stereo not given)
inactive: CRL-7250 -8.86% | HEK293 | HaCat -6.41% | KB-3-1 | NIH3T3 -10.8%

COC(=O)C1=CO[C@@H](O[C@@H]2O[C@H](CO)[C@@H](O)[C@H](O)[C@H]2O)[C@H]2[C@@H]1[C@H](O)C[C@]2(C)O
inactive: CRL-7250 | HEK293 -1.47% | HaCat | KB-3-1 | NIH3T3 -11.4%

NC1Nc2ccccc2C1(N)CC1NC(=O)C(Cc2ccccc2)NC(=O)C(Cc2ccccc2)NC1=O (stereo not given)
inactive: CRL-7250 -1.59% | HEK293 -40.7% | HaCat | KB-3-1 2.51% | NIH3T3 1.33%

COc1c2cc(c(O[C@@H]3O[C@H](CO)[C@@H](O)[C@H](O)[C@H]3O)c1OC)CCCCC(O)CCc1ccc(O)c-2c1 (stereo not given in full)
inactive: CRL-7250 0.579% | HEK293 -2.25% | HaCat | KB-3-1 | NIH3T3 1.47%

CCC(C)C(=O)O[C@H]1C[C@](C)(O)[C@]23OC(C)(C)[C@H](C[C@H](OC(=O)c4ccccc4)[C@]2(COC(C)=O)[C@H]1OC(=O)C(C)CC)[C@H]3OC(C)=O (stereo not given in full)
inactive: CRL-7250 -7.32% | HEK293 -12.8% | HaCat | KB-3-1 | NIH3T3 4.39%

CC1OC(OC2C(OC3C(O[C@H]4CC[C@@]5(C)C(CC[C@]6(C)C5C(=O)CC5=C7CC(C)(C)CC(O)[C@]7(C)CC[C@]56C)C4(C)C)OC(C(=O)O)C(O)C3O)OCC(O)C2O)C(O)C(O)C1O (stereo not given in full)
inactive: CRL-7250 0.224% | HEK293 2.58% | HaCat | KB-3-1 | NIH3T3 -0.899%

O=C(O)/C=C/c1ccc2occc2c1O[C@@H]1O[C@H](CO)[C@@H](O)[C@H](O)[C@H]1O
inactive: CRL-7250 -6.75% | HEK293 1.57% | HaCat | KB-3-1 | NIH3T3

CC1CCC2C(C(=O)O)=CC3(O)CC(C)(C)CC123 (stereo not given)
inactive: CRL-7250 2.87% | HEK293 | HaCat 0.596% | KB-3-1 4.07% | NIH3T3 1.6%

O=C(O)C[C@H]1CCC(=O)[C@@H]1C/C=C\CCO
inactive: CRL-7250 | HEK293 0.813% | HaCat | KB-3-1 0.282% | NIH3T3

C=C(C)C1Cc2c(ccc3c2OCC(c2ccc(O)cc2O)C3)O1 (stereo not given)
inactive: CRL-7250 -23.3% | HEK293 -18.8% | HaCat | KB-3-1 -21.6% | NIH3T3 -8.17%

CCOc1ccc(-c2nn3ncccc3c2-c2ccc(S(C)(=O)=O)cc2)cc1
inactive: CRL-7250 -7.67% | HEK293 -11.9% | HaCat | KB-3-1 2.36% | NIH3T3 3.39%

C=C1[C@H](OC(C)=O)[C@H]2[C@@H](OC(=O)c3ccccc3)[C@@H](C)C[C@]2(O)[C@@H](OC(C)=O)[C@H](C)/C=C/C(C)(C)C(=O)[C@H](OC(C)=O)[C@H]1OC(C)=O
inactive: CRL-7250 3.14% | HEK293 -5.03% | HaCat | KB-3-1 | NIH3T3 3.53%

O=C(OCc1ccccc1O[C@@H]1O[C@H](CO)[C@@H](O)[C@H](O)[C@H]1O)C1(O)C=CCCC1O (stereo not given in full)
inactive: CRL-7250 3.78% | HEK293 2.2% | HaCat -2.8% | KB-3-1 5.3% | NIH3T3

Cc1oc(S(=O)(=O)N2CCCCC2)cc1NC(=O)Nc1ccccc1
inactive: CRL-7250 | HEK293 -1.71% | HaCat | KB-3-1 | NIH3T3 -1.71%

COc1cccc(OC)c1-c1cc(C(=O)N[C@@H](CC(C)C)C(=O)O)nn1-c1ccnc2cc(Cl)ccc12
inactive: CRL-7250 | HEK293 -1.22% | HaCat | KB-3-1 | NIH3T3

O=C(/C=C/c1ccc(O)cc1)O[C@@H]1C[C@@](O)(C(=O)O)C[C@@H](O)[C@@H]1O
inactive: CRL-7250 -19.8% | HEK293 -2.92% | HaCat -16.3% | KB-3-1 5.75% | NIH3T3

CC1(C)CC(NC(=O)C(=O)Nc2ccc(Cl)cc2)CC(C)(C)N1
inactive: CRL-7250 -5.64% | HEK293 -2.65% | HaCat | KB-3-1 4.82% | NIH3T3

CC(C)(O)c1ccc2c(c1)C(=O)C[C@H]1[C@](C)(C(=O)O)CCC[C@]21C
inactive: CRL-7250 -1.21% | HEK293 -10.2% | HaCat | KB-3-1 5.87% | NIH3T3

C=C1CC[C@H]2[C@@](C)(CCC(O)[C@@]2(C)CO)[C@@H]1/C=C/C(=C\C(=O)O)C(=O)O (stereo not given in full)
inactive: CRL-7250 -1.65% | HEK293 -0.745% | HaCat | KB-3-1 | NIH3T3 -1.97%

C=C1C[C@H](O)[C@@H](O)[C@@]2(C)C1[C@@H](O)[C@H]1OC(=O)C3[C@@H](C)[C@@H](O)[C@H](O)C2[C@]31C (stereo not given in full)
inactive: CRL-7250 -9.79% | HEK293 3.52% | HaCat -3.92% | KB-3-1 | NIH3T3

COC(=O)C1=CO[C@@H](O[C@@H]2O[C@H](CO)[C@@H](O)[C@H](O)[C@H]2O)[C@@H]2C(C)CC(=O)[C@]12O (stereo not given in full)
inactive: CRL-7250 4.9% | HEK293 -0.581% | HaCat | KB-3-1 1.82% | NIH3T3

CC1=CC(=O)CC(C)(C)C1CCC(C)O[C@@H]1O[C@H](CO)[C@@H](O)[C@H](O)[C@H]1O (stereo not given in full)
inactive: CRL-7250 | HEK293 3.44% | HaCat | KB-3-1 5.09% | NIH3T3 0.902%
